Measurements published in PubChem BioAssay (NCATS).
Results filed as inconclusive are left out. Activity calls are given as the source filed them. Calls follow the shape of the dose curve; as a rule, active = well fitted inhibition curve with a large enough effect; inconclusive = small, poorly fitted or top-dose-only effect; inactive = flat fitted curve, though single readings scatter.

Legend:
Test in all cases: qHTS profiling for inhibitors of Plasmodium falciparum proliferation (AID 504749); also: nearly all actives have a fitted effect of over 60% in size;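 as to activity, negative = inhibition: 0% = DMSO vehicle and full inhibition = artemisinin control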
Details in all cases: P. falciparum in erythrocytes, SYBR Green DNA, 72 h; series mostly up to 28.7 µM
[1] = tested on: CP211
Outline: (§1)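 SYBR Green fluorescence (ex 485 nm, em 535 nm) reports parasite DNA after 72 h compound exposure of infected red cells at 0.3% parasitemia, 2.5% hematocrit; signal normalized to 0.29 uM artemisinin and vehicle wells.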

[2] = tested on: CP217
Outline: as §1

[3] = tested on: CP237
Outline: as §1

[4] = tested on: CP238
Outline: as §1

[5] = tested on: CP247
Outline: as §1

[6] = tested on: CP250
Outline: as §1

[7] = tested on: CP252
Outline: as §1

[8] = tested on: CP256
Outline: as §1

[9] = tested on: CP260
Outline: as §1

[10] = tested on: CP262
Outline: as §1

[11] = tested on: CP265
Outline: as §1

[12] = tested on: CP268
Outline: as §1

[13] = tested on: CP269
Outline: as §1

[14] = tested on: CP286
Outline: as §1

[15] = tested on: CP291
Outline: as §1

[16] = tested on: CP297
Outline: as §1

[17] = tested on: CP305
Outline: as §1

[18] = tested on: CP215
Outline: as §1

[19] = tested on: CP266
Outline: as §1
Potency is read from the fitted curve at half-maximal effect.

CN1C(=O)C(O)N=C(c2ccccc2)c2cc(Cl)ccc21 (centres undefined)
inactive: Potency [1] | Potency [2] | Potency [3] | Potency [4] | Potency [5] | Potency [6] | Potency [7] | Potency [8] | Potency [9] | Potency [10] | Potency [11] | Potency [12] | Potency [13] | Potency [14] | Potency [15] | Potency [16] | Potency [17]

COc1ccc2c(c1)C13CCCC[C@@H]1C(C2)N(C)CC3 (some centres undefined)
active: Potency [9] 11.2 µM
inactive: Potency [1] | Potency [18] | Potency [2] | Potency [3] | Potency [4] | Potency [5] | Potency [6] | Potency [7] | Potency [10] | outcome [19] | Potency [14] | Potency [16] | Potency [17]

O=P1(N(CCCl)CCCl)NCCCO1 (centres undefined)
inactive: Potency [1] | Potency [18] | Potency [2] | Potency [3] | Potency [4] | Potency [5] | Potency [6] | Potency [7] | Potency [9] | Potency [10] | Potency [11] | outcome [19] | Potency [12] | Potency [13] | Potency [14] | Potency [15] | Potency [16] | Potency [17]

COC1CC(=C(c2cccs2)c2cccs2)C[N+](C)(C)C1 (centres undefined)
active: Potency [2] 6.31 µM | Potency [3] 11.2 µM | Potency [4] 6.31 µM | Potency [5] 5.01 µM | Potency [6] 10 µM | Potency [7] 4.47 µM | Potency [8] 4.47 µM | Potency [9] 5.62 µM | Potency [11] 4.47 µM | Potency [13] 10.7 µM | Potency [14] 11.2 µM

CCOC(=O)CC(SP(=S)(OC)OC)C(=O)OCC (centres undefined)
inactive: Potency [1] | Potency [18] | Potency [2] | Potency [3] | Potency [4] | Potency [5] | Potency [6] | Potency [7] | Potency [8] | Potency [9] | Potency [10] | Potency [11] | Potency [12] | Potency [13] | Potency [14] | Potency [15] | Potency [16] | Potency [17]

CCC1(CC)C(=O)C=CNC1=O
inactive: Potency [1] | Potency [18] | Potency [2] | Potency [3] | Potency [4] | Potency [6] | Potency [7] | Potency [8] | Potency [9] | Potency [10] | Potency [11] | Potency [12] | Potency [13] | Potency [14] | Potency [15] | Potency [16] | Potency [17]

O=C(Nc1ccc(Br)cc1)c1cc(Br)cc(Br)c1O
inactive: Potency [1] | Potency [18] | Potency [2] | Potency [3] | Potency [4] | Potency [5] | Potency [6] | Potency [7] | Potency [8] | Potency [9] | Potency [11] | outcome [19] | Potency [12] | Potency [13] | Potency [14] | Potency [15] | Potency [16] | Potency [17]

NC(=O)c1cc([N+](=O)[O-])cc([N+](=O)[O-])c1
inactive: Potency [18] | Potency [4] | Potency [8] | outcome [19] | Potency [12] | Potency [14] | Potency [15] | Potency [16] | Potency [17]

C=C(C)[C@H]1CN[C@H](C(=O)O)[C@H]1CC(=O)O
inactive: Potency [1] | Potency [2] | Potency [3] | Potency [4] | Potency [5] | Potency [6] | Potency [7] | Potency [8] | Potency [9] | Potency [10] | Potency [11] | Potency [13] | Potency [14] | Potency [15] | Potency [17]

CCCCCCCCCC(=O)O[C@H]1CC[C@H]2[C@@H]3CCC4=CC(=O)CC[C@@H]4[C@H]3CC[C@]12C
inactive: Potency [1] | Potency [18] | Potency [2] | Potency [3] | Potency [4] | Potency [5] | Potency [6] | Potency [7] | Potency [8] | Potency [10] | Potency [11] | outcome [19] | Potency [12] | Potency [13] | Potency [15] | Potency [16] | Potency [17]

NNc1ccccc1
inactive: Potency [1] | Potency [18] | Potency [2] | Potency [3] | Potency [4] | Potency [5] | Potency [6] | Potency [7] | Potency [8] | Potency [9] | Potency [10] | Potency [11] | outcome [19] | Potency [12] | Potency [13] | Potency [14] | Potency [16] | Potency [17]

Cc1nnc2n1-c1ccc(Cl)cc1C(c1ccccc1)=NC2
inactive: Potency [1] | Potency [18] | Potency [2] | Potency [3] | Potency [4] | Potency [5] | Potency [6] | Potency [7] | Potency [9] | Potency [10] | Potency [11] | outcome [19] | Potency [12] | Potency [13] | Potency [14] | Potency [15] | Potency [16] | Potency [17]

Clc1ccc(C(c2ccc(Cl)cc2)C(Cl)(Cl)Cl)cc1
inactive: Potency [1] | Potency [2] | Potency [4] | Potency [5] | Potency [6] | Potency [7] | Potency [8] | Potency [9] | Potency [10] | Potency [11] | outcome [19] | Potency [12] | Potency [13] | Potency [14] | Potency [15] | Potency [17]

CCCCC/C=C\C/C=C\C/C=C\C/C=C\CCCC(=O)NCC(=O)O
inactive: activity, negative = inhibition [1] 8.66% [at 2.67 µM] | activity, negative = inhibition [18] 4.08% [at 2.67 µM] | activity, negative = inhibition [2] -11% [at 2.67 µM] | activity, negative = inhibition [3] 0.3% [at 2.67 µM] | activity, negative = inhibition [4] -1.95% [at 2.67 µM] | activity, negative = inhibition [5] 9.07% [at 2.67 µM] | activity, negative = inhibition [6] 11.6% [at 2.67 µM] | activity, negative = inhibition [7] -0.781% [at 2.67 µM] | activity, negative = inhibition [8] 0.973% [at 2.67 µM] | activity, negative = inhibition [9] 4.28% [at 2.67 µM] | activity, negative = inhibition [10] 2.09% [at 2.67 µM] | activity, negative = inhibition [11] 2.88% [at 2.67 µM] | activity, negative = inhibition [12] -7.02% [at 2.67 µM] | activity, negative = inhibition [13] 0.824% [at 2.67 µM] | activity, negative = inhibition [14] 0.0979% [at 2.67 µM] | activity, negative = inhibition [15] -4.76% [at 2.67 µM] | activity, negative = inhibition [16] -4.97% [at 2.67 µM] | activity, negative = inhibition [17] 3.97% [at 2.67 µM]

COP(=S)(OC)Oc1ccc(SC)c(C)c1
inactive: Potency [1] | Potency [18] | Potency [2] | Potency [3] | Potency [4] | Potency [5] | Potency [6] | Potency [7] | Potency [8] | Potency [9] | Potency [10] | Potency [11] | outcome [19] | Potency [12] | Potency [13] | Potency [14] | Potency [16] | Potency [17]

CC(C)(C)NCC(O)c1cc(Cl)c(N)c(C(F)(F)F)c1 (centres undefined)
inactive: outcome [19]
active: Potency [2] 11.2 µM | Potency [3] 7.08 µM | Potency [4] 8.91 µM | Potency [5] 10 µM | Potency [6] 10 µM | Potency [7] 8.91 µM | Potency [8] 11.2 µM | Potency [9] 12.6 µM | Potency [11] 8.91 µM | Potency [16] 15.1 µM

O=C(N/N=C/c1ccc([N+](=O)[O-])o1)c1cc([N+](=O)[O-])cc([N+](=O)[O-])c1O
active: Potency [2] 0.0028 µM | Potency [4] 0.0708 µM | Potency [5] 0.02 µM | Potency [6] 0.1 µM | Potency [8] 0.251 µM | Potency [11] 2.24 µM
